Common to all, as to conditions: concentration: 1 μM, replicates: in singlicate; n = 1
Test [1] concerns MTOR.
The subject of test [2] is MUSK.
In test [3] the test system is MYLK2.
Test [4] deals with MYLK4.
Test [5] deals with MYLK.
In test [6] the test system is MYO3A.
Test [7] has as its system MYO3B.
For test [8], the system named is T1, NDR1.
T1 construct: gene STK38

For test [9], the system named is NDR2.
The test system of test [10] is NEK10.
The test system of test [11] is NEK11.
Test [12] has as its system NEK1.
In test [13] the test system is NEK2.
In test [14] the test system is NEK3.
Test [15] has as its system NEK4.
In test [16] the test system is NEK5.
The subject of test [17] is NEK6.
Test [18] deals with NEK7.
Test [19] relates to NEK9.
Test [20] relates to T2, NIK.
T2 construct: gene MAP3K14

Structures are written as SMILES.
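Also: KINOMEscan kinase panel screen.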

Consider `O=C(Nc1cccc(Oc2ccc3nc(NC(=O)C4CC4)cn3n2)c1)c1ccccc1C(F)(F)F`, for which the “%Inh” value in test [1] is 15%; in test [2], 11%; in [3], 0%; in [4] it was 0%; in [5], 10%; in test [6], 0%. Also, the “%Inh” value in [7] was 0%; in test [8] it was 26%; in test [9] it was 0%; in test [10], 0%; in test [11], 0%; in test [12], 9%. Moreover, the “%Inh” value in test [13] is given as 12%; in [14], 26%; in test [15], 0%; in [16] it was 9%; in test [17] it was 0%; in [18] it was 0%. Further, the “%Inh” value in test [19] and in [20] was 0% each time.
With `COc1cc2c(cc1OCCN1CCNCC1)ncc1c3ccc(C#N)cc3[nH]c21`, the “%Inh” value is given as 19% in test [1]; 0% in test [2]; 68% in [3]; 70% in [4]; 47% in test [5]; 0% in [6]. Also, the “%Inh” value in [7] is recorded as 0%; in test [8] it was 3%; in test [9], 0%; in test [10], 20%; in test [11] it was 7%; in test [12], 0%. Moreover, the “%Inh” value in test [13] was found to be 41%; in [14], 29%; in test [15], 100%; in test [16], 0%; in test [17], 15%; in test [18], 0%. Further, the “%Inh” value is recorded as 0% in test [19] and 65% in [20].
With `c1ccc(-c2n[nH]cc2Nc2ccnc3ccccc23)nc1` [GW694077], the “%Inh” value in test [1] is 11%; in test [2], 7%; in test [3], 0%; in test [4] it was 99.9%; in test [5], 22%; in [6] it was 25%. Besides, the “%Inh” value is on record as 0% in [7]; 0% in test [8]; 4% in [9]; 95.7% in test [10]; 0% in test [11]; 7% in test [12]. Further, the “%Inh” value came to 99.1% in test [13]; 3% in [14]; 0% in [15]; 6% in [16]; 0% in test [17]; 0% in test [18]. For the same molecule, the “%Inh” value turned out to be 41% in [19] and 19% in test [20].
Turning to `COc1ccc(-c2coc3ccc(-c4nnc(SCc5ccc(OC)c(C(F)(F)F)c5)o4)cc23)cc1`, the “%Inh” value in test [1] was found to be 0%; in test [2] it was 1%; in test [3] it was 0%; in test [4], 0%; in [5] it was 15%; in [6], 8%. In addition, the “%Inh” value in test [7] turned out to be 36%; in test [8], 20%; in test [9], 0%; in [10] it was 0%; in test [11] it was 0%; in test [12], 0%. Further, the “%Inh” value in [13] was found to be 8%; in test [14], 0%; in test [15] it was 2%; in test [16], 0%; in test [17], 13%; in test [18] it was 0%. Also, the “%Inh” value in [19] turned out to be 0%; in test [20], 1%.
In the case of `CN(C)S(=O)(=O)c1cc(-c2ccc3nccc(-c4cccc(S(N)(=O)=O)c4)c3c2)cnc1N` [GSK1669921], the “%Inh” value turned out to be 100% in [1]; 16% in [2]; 0% in [3]; 11% in [4]; 35% in test [5]; 0% in test [6]. In addition, the “%Inh” value is given as 1% in test [7]; 17% in [8]; 0% in test [9]; 9% in test [10]; 0% in test [11]; 0% in [12]. The “%Inh” value in [13] is 34%; in test [14], 0%; in test [15] it was 10%; in [16] it was 0%; in test [17], 0%; in test [18], 31%. In addition, the figures for the “%Inh” value in test [19] and in [20] were 32% and 3%, respectively.
`O=C(O)C(F)(F)F.O=C(O)C(F)(F)F.O=c1[nH]ccc2nc(N[C@@H]3CCCNC3)nc(Nc3ccc(S(=O)(=O)N4CCOCC4)cc3)c12` [GSK2177277]: the “%Inh” value in test [1] stood at 9%; in test [2] it was 98.2%; in test [3], 33%; in [4], 91.3%; in [5] it was 96.9%; in [6], 52%. Further, the “%Inh” value in test [7] is 0%; in test [8], 97.4%; in test [9] it was 74%; in [10] it was 93.6%; in [11] it was 0%; in test [12] it was 62%. Further, the “%Inh” value is listed as 80% in test [13]; 89% in test [14]; 96.1% in [15]; 51% in test [16]; 46% in test [17]; 35% in [18]. For the same molecule, the “%Inh” value worked out at 14% in test [19] and 87% in [20].
Regarding `CCn1c(-c2nonc2N)nc2c(C#CC(C)(C)O)ncc(OCCCCN)c21.O=C(O)C(F)(F)F.O=C(O)C(F)(F)F` [GSK507274], the “%Inh” value in test [1] is recorded as 19%; in test [2], 15%; in test [3], 48%; in [4] it was 0%; in test [5] it was 0%; in [6], 12%. The “%Inh” value came to 5% in test [7]; 7% in [8]; 0% in [9]; 15% in [10]; 50% in [11]; 0% in test [12]. Also, the “%Inh” value came to 34% in test [13]; 5% in [14]; 34% in test [15]; 11% in [16]; 1% in [17]; 0% in test [18]. The “%Inh” value in test [19] was determined as 0%; in [20], 68%.
In the case of `Cl.c1ccc(-c2ccc3c(Nc4ccc5[nH]ccc5c4)ccnc3c2)nc1` [GW440138], the “%Inh” value came out at 4% in [1]; 0% in [2]; 0% in [3]; 0% in test [4]; 13% in [5]; 23% in test [6]. The “%Inh” value in test [7] stood at 0%; in test [8] it was 0%; in [9] it was 27%; in [10], 1%; in [11], 0%; in test [12], 0%. Further, the “%Inh” value in test [13] is 0%; in test [14], 9%; in test [15], 0%; in test [16] it was 0%; in test [17], 0%; in [18] it was 0%. Moreover, the “%Inh” value in [19] is on record as 0%; in test [20], 24%.
